Consider 13 compounds from PubChem BioAssay (NCATS).

Results filed as inconclusive are left out. The source made the active and inactive calls. Unless noted, calls follow the shape of the dose curve; as a rule, active = well fitted curve in the direction sought with a large enough effect; inconclusive = small, poorly fitted or top-dose-only effect, or another doubt; inactive = no such curve, though single readings can be large; an effect the other way counts as inactive or inconclusive.

Chain of Ubiquitin carboxyl-terminal hydrolase 1 (Homo sapiens) (O94782 whole entry, looked up): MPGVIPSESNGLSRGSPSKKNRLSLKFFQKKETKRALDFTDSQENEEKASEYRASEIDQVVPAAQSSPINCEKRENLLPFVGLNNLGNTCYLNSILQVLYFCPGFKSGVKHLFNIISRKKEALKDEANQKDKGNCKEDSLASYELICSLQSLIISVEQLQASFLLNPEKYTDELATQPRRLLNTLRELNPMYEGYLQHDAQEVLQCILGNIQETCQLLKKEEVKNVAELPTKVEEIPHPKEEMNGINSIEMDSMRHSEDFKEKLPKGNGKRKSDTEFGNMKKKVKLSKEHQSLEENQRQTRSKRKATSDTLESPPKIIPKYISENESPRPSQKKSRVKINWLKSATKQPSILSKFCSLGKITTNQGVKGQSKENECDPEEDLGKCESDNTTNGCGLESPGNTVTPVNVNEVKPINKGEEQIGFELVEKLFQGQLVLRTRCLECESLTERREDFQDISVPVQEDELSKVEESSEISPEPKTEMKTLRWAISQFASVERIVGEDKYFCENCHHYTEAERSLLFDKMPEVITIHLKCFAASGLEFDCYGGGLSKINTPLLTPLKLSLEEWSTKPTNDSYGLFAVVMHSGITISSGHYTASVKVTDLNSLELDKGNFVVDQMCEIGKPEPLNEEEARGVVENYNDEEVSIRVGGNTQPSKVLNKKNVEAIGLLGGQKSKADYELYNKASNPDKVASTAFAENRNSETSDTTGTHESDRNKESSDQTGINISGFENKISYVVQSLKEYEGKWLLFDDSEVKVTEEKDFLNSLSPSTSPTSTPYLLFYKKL
Chain of Pyruvate kinase PKM (Homo sapiens) (P14618 whole entry, looked up): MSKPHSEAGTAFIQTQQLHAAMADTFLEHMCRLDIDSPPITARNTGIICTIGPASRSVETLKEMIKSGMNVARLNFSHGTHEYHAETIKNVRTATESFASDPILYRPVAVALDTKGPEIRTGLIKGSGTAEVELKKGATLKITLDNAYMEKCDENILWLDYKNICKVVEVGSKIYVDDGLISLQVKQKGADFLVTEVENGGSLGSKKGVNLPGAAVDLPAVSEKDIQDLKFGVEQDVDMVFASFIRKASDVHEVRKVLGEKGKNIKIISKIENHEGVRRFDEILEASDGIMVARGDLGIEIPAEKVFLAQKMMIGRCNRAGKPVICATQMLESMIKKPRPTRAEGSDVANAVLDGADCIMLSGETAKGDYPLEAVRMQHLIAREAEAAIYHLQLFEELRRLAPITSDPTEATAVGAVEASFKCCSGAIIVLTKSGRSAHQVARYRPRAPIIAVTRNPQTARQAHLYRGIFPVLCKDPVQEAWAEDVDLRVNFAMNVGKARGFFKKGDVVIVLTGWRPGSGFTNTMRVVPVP
Chain of Alpha-galactosidase A (Homo sapiens) (P06280 whole entry, looked up): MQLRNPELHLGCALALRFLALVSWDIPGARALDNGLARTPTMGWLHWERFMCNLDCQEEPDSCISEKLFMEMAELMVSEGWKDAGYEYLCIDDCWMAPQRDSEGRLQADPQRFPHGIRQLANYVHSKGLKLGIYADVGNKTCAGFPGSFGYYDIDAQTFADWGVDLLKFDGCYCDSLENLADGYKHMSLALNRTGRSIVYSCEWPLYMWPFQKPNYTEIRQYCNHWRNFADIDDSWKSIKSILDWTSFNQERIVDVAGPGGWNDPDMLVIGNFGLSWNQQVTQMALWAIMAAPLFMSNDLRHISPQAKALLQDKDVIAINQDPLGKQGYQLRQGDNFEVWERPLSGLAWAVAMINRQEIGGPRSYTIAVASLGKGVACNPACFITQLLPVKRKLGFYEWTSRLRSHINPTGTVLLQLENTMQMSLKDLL
Chain of Pyruvate kinase (Leishmania mexicana) (Q27686 2-499 E452W): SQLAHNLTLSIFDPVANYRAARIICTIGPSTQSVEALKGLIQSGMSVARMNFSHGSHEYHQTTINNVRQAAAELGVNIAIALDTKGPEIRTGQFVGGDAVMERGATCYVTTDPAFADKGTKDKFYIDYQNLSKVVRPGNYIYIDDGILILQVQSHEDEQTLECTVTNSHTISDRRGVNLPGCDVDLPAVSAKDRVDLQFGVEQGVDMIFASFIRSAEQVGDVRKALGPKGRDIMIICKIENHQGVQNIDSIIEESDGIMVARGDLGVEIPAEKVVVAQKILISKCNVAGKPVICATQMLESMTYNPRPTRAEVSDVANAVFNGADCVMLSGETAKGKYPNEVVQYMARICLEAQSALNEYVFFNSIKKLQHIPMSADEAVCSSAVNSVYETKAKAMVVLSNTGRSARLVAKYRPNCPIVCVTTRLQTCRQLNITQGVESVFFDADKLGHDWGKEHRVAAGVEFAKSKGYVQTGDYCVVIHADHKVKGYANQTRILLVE

One experiment has as its target Pyruvate kinase (Leishmania mexicana) (UniProt Q27686). Kind of experiment: qHTS Validation Assay for Inhibitors of Leishmania Mexicana Pyruvate Kinase (AID 945).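 Also: 0% = DMSO only neutral control wells.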 Particulars: purified L. mexicana pyruvate kinase, enzyme activity, E451W mutant enzyme; series mostly up to 57.5 µM; activity change, negative = inhibition: at the top concentration. Summed up:
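Luminescent ATP detection (PKLight) after a 1 h room-temperature reaction of 0.2 nM LmPYK E451W mutant with 0.5 mM PEP and 0.1 mM ADP at pH 7.2. Activity is normalized to DMSO-only control wells.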
For `C[C@@]12CC[C@H]3[C@@H](CC=C4C[C@H](OS(=O)(=O)O)CC[C@]43C)[C@H]1CCC2=O`, the “activity change, negative = inhibition” value was -2.05% (inactive).
On to `COc1ccc2c(c1O)-c1cccc3c1[C@H](C2)N(C)CC3`, for which the “activity change, negative = inhibition” value is -8.81% (inactive).
With `COc1cc([C@@H](O)CN)ccc1O`, the “activity change, negative = inhibition” value was 2.71% (inactive).
The same measure, in the same setting: for `CC(=O)c1c(O)c(C)c(O)c(Cc2c(O)c3c(c(C(=O)/C=C\c4ccccc4)c2O)OC(C)(C)C=C3)c1O` the value was 9.09% (inactive).
Regarding `O=C(O)[C@H]1[C@H](C(=O)O)[C@H]2CC[C@@H]1O2`, the “activity change, negative = inhibition” value is 1.06% (inactive).
Take `COc1ccc2c(c1)[C@]13CCCC[C@@H]1[C@H](C2)NCC3`: the “activity change, negative = inhibition” value was 4.73% (inactive).
Turning to `CO[C@@H]1CC=C2CCN3CCC4=C(CC(=O)OC4)[C@]23C1`, the “activity change, negative = inhibition” value was -10.9% (inactive).
Consider `CCNC(=O)[C@@H]1O[C@@H](n2cnc3c(N)ncnc32)[C@@H](O)[C@H]1O`, for which the “activity change, negative = inhibition” value was -9.15% (inactive).
The same measure, in the same setting: for `CC(C)N[C@@H](C)Cc1ccc(I)cc1` the value was 19.8% (inactive).
The same measure, in the same setting: as for `NC(=O)CN1C[C@@H](O)CC1=O`, the figure is 4.05% (inactive); as for `C[Se]C[C@@H](N)C(=O)O`, 11.3% (inactive).

The next experiment deals with Pyruvate kinase PKM (Homo sapiens) (UniProt P14618). Kind of experiment: qHTS Assay for Activators of Human Muscle Pyruvate Kinase (AID 954; active = well fitted curve in the direction sought with a large enough effect, not every such curve was filed as active;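 also: 0% = uninhibited enzyme and -100% = no enzyme or full thiadiazolimine inhibition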). The settings on record: purified human muscle pyruvate kinase, luciferase-coupled luminescence, 1 h; series mostly up to 57.5 µM; activity change, negative = inhibition: at the top concentration. Summed up:
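Enzyme was run at intermediate activity so both inhibitors and activators could be detected. ATP formed from ADP and PEP by 0.1 nM human PKM2 during a 1 h room-temperature incubation was quantified by coupled luciferase luminescence.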
Take `C[C@@]12CC[C@H]3[C@@H](CC=C4C[C@H](OS(=O)(=O)O)CC[C@]43C)[C@H]1CCC2=O`: the “activity change, negative = inhibition” value is -6.61% (inactive).
Take `COc1ccc2c(c1O)-c1cccc3c1[C@H](C2)N(C)CC3`: the “activity change, negative = inhibition” value is -15.5% (inactive).
Same read-out and setting: as for `COc1cc([C@@H](O)CN)ccc1O`, the figure is -24.8% (inactive); as for `CC(=O)c1c(O)c(C)c(O)c(Cc2c(O)c3c(c(C(=O)/C=C\c4ccccc4)c2O)OC(C)(C)C=C3)c1O`, -12.2% (inactive).
Same read-out and setting: as for `O=C(O)[C@H]1[C@H](C(=O)O)[C@H]2CC[C@@H]1O2`, the figure is -19.9% (inactive); as for `COc1ccc2c(c1)[C@]13CCCC[C@@H]1[C@H](C2)NCC3`, -13.3% (inactive); as for `CO[C@@H]1CC=C2CCN3CCC4=C(CC(=O)OC4)[C@]23C1`, -2.44% (inactive).
Consider `CCNC(=O)[C@@H]1O[C@@H](n2cnc3c(N)ncnc32)[C@@H](O)[C@H]1O`, for which the “activity change, negative = inhibition” value is 20.8% (inactive).
In the case of `CC(C)N[C@@H](C)Cc1ccc(I)cc1`, the “activity change, negative = inhibition” value was -19.1% (inactive).
On to `NC(=O)CN1C[C@@H](O)CC1=O`, for which the “activity change, negative = inhibition” value was -32.5% (inactive).
As for `C[Se]C[C@@H](N)C(=O)O`, the “activity change, negative = inhibition” value was -1.48% (inactive).

The target of another experiment is Alpha-galactosidase A (Homo sapiens) (UniProt P06280). Kind of experiment: Counterscreen for Glucocerebrosidase Inhibitors: qHTS Assay for Human alpha-Galactosidase at pH 4.5 (AID 992). Also: 0% is about no effect. The settings on record: purified enzyme, fluorogenic substrate; series mostly up to 76.9 µM; activity change, negative = inhibition: at the top concentration. The method, boiled down:
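Read-out is 4-methylumbelliferone fluorescence (365 nm excitation, 440 nm emission) after a pH 10 NaOH/glycine stop. Reactions held 2 nM enzyme and 80 uM substrate at pH 4.5 for 20 min at room temperature.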
Consider `C[C@@]12CC[C@H]3[C@@H](CC=C4C[C@H](OS(=O)(=O)O)CC[C@]43C)[C@H]1CCC2=O`, for which the “activity change, negative = inhibition” value was -0.804% (inactive).
On to `COc1ccc2c(c1O)-c1cccc3c1[C@H](C2)N(C)CC3`, for which the “activity change, negative = inhibition” value is 3.69% (inactive).
On to `COc1cc([C@@H](O)CN)ccc1O`, for which the “activity change, negative = inhibition” value was 3.52% (inactive).
With `CC(=O)c1c(O)c(C)c(O)c(Cc2c(O)c3c(c(C(=O)/C=C\c4ccccc4)c2O)OC(C)(C)C=C3)c1O`, the “activity change, negative = inhibition” value is -3.18% (inactive).
On the same count and under the same terms, as for `O=C(O)[C@H]1[C@H](C(=O)O)[C@H]2CC[C@@H]1O2`, the figure is -1.37% (inactive); as for `COc1ccc2c(c1)[C@]13CCCC[C@@H]1[C@H](C2)NCC3`, -1.7% (inactive).
With `CO[C@@H]1CC=C2CCN3CCC4=C(CC(=O)OC4)[C@]23C1`, the “activity change, negative = inhibition” value was 1.44% (inactive).
`CCNC(=O)[C@@H]1O[C@@H](n2cnc3c(N)ncnc32)[C@@H](O)[C@H]1O`: the “activity change, negative = inhibition” value was 0.61% (inactive).
The same measure, in the same setting: as for `CC(C)N[C@@H](C)Cc1ccc(I)cc1`, the figure is -0.607% (inactive); as for `NC(=O)CN1C[C@@H](O)CC1=O`, 1.59% (inactive).
As to `C[Se]C[C@@H](N)C(=O)O`, the “activity change, negative = inhibition” value was -0.322% (inactive).

In another experiment the target is alpha-glucosidase (Oryza sativa, rice) (UniProt Q653V4). Kind of experiment: Counterscreen for Glucocerebrosidase Inhibitors: qHTS Assay for Rice alpha-Glucosidase at pH 5.0 (AID 997).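 Also: 0% = full activity with enzyme and -100% = basal without enzyme.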 Particulars: rice alpha-glucosidase enzyme activity; series mostly up to 76.9 µM; activity change, negative = inhibition: at the top concentration. The method, boiled down:
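Rice alpha-glucosidase (4 nM final) with 400 uM 4-methylumbelliferyl-alpha-D-glucopyranoside in citrate buffer pH 5.0, 20 min at room temperature, stopped at pH 10; fluorescence 365/440 nm, compounds 0.7 nM–77 uM, AC50 from Hill fits.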
On to `C[C@@]12CC[C@H]3[C@@H](CC=C4C[C@H](OS(=O)(=O)O)CC[C@]43C)[C@H]1CCC2=O`, for which the “activity change, negative = inhibition” value was -0.47% (inactive).
For `COc1ccc2c(c1O)-c1cccc3c1[C@H](C2)N(C)CC3`, the “activity change, negative = inhibition” value was 1.63% (inactive).
As to `COc1cc([C@@H](O)CN)ccc1O`, the “activity change, negative = inhibition” value is -1.2% (inactive).
With `CC(=O)c1c(O)c(C)c(O)c(Cc2c(O)c3c(c(C(=O)/C=C\c4ccccc4)c2O)OC(C)(C)C=C3)c1O`, the “activity change, negative = inhibition” value is -6.55% (inactive).
With `O=C(O)[C@H]1[C@H](C(=O)O)[C@H]2CC[C@@H]1O2`, the “activity change, negative = inhibition” value is -4.23% (inactive).
On to `COc1ccc2c(c1)[C@]13CCCC[C@@H]1[C@H](C2)NCC3`, for which the “activity change, negative = inhibition” value was -2.62% (inactive).
With `CO[C@@H]1CC=C2CCN3CCC4=C(CC(=O)OC4)[C@]23C1`, the “activity change, negative = inhibition” value was 0.657% (inactive).
Regarding `CCNC(=O)[C@@H]1O[C@@H](n2cnc3c(N)ncnc32)[C@@H](O)[C@H]1O`, the “activity change, negative = inhibition” value is -1.18% (inactive).
As to `CC(C)N[C@@H](C)Cc1ccc(I)cc1`, the “activity change, negative = inhibition” value was -2.15% (inactive).
On to `NC(=O)CN1C[C@@H](O)CC1=O`, for which the “activity change, negative = inhibition” value was 0.877% (inactive).
Still for that read-out and setting: as for `C[Se]C[C@@H](N)C(=O)O`, the figure is 1.83% (inactive).

The next experiment concerns the target Ubiquitin carboxyl-terminal hydrolase 1 (Homo sapiens) (UniProt O94782). Kind of experiment: Inhibitors of USP1/UAF1: Pilot qHTS (AID 504865). Also: nearly all actives have a fitted effect of over 35% in size. Also: potency is read from the fitted curve at half-maximal effect.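 As to activity change, negative = inhibition: rhodamine fluorescence freed from ubiquitin-rhodamine substrate followed over time; top concentration of the series differs between compounds; % is scaled to controls: 0 for no effect and ±100 for the full control effect.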 Particulars: purified USP1/UAF1, Ub-rhodamine cleavage fluorescence; series mostly up to 114 µM; activity change, negative = inhibition: at the top concentration. Summed up:
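Deubiquitinase activity followed as kinetic rhodamine fluorescence release from 150 nM Ub-Rho. 1 nM USP1/UAF1 with compound, after 15 min room-temperature preincubation, in HEPES pH 7.8 buffer containing TCEP, EDTA, BSA and Tween-20.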
Regarding `C[N+]1(C)C2CC[C@H]1CC(OC(=O)[C@@H](CO)c1ccccc1)C2` (some centres not stated), the “activity change, negative = inhibition” value was 2.06% (inactive).
Regarding `CC(=O)c1c(O)c(C)c(O)c(Cc2c(O)c3c(c(C(=O)/C=C\c4ccccc4)c2O)OC(C)(C)C=C3)c1O`, the Potency is 79.4 µM (active).
With `COc1ccc(C[C@@H]2NC[C@H](O)[C@@H]2OC(C)=O)cc1`, the “activity change, negative = inhibition” value was 10.7% [at 54.9 µM] (inactive).
